These sequences were tested against T1, ETS1 (UniProt P14921) (assay: ETS1 binding intensity (PBM fluorescence), ETS1 alone (arbitrary fluorescence units); higher = stronger binding). Settings: ETS1 concentration 1 nM; RUNX1 concentration 0 nM.
T1 sequence: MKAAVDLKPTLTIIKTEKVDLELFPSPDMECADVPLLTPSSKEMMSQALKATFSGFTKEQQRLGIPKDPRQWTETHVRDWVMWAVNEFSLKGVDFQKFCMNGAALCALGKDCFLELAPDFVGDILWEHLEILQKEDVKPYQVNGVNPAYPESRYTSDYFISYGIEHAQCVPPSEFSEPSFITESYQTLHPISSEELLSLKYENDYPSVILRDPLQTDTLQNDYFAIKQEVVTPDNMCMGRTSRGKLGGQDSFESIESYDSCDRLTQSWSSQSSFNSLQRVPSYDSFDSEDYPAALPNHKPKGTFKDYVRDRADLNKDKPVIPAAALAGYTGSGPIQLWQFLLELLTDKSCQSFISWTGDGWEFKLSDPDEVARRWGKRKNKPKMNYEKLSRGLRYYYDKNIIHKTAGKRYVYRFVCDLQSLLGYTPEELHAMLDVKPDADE
Description: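 Cooperative genomic-context PBM: 36-bp genomic probes with neighbouring ETS1 and RUNX1 sites, double-stranded on Agilent 4x180k arrays. Full-length recombinant human ETS1 (1 nM) was incubated alone or with RUNX1 (25 nM) and detected with anti-ETS1 antibody plus Alexa488 secondary. Value is the median fluorescence intensity over 4 replicate spots; the ETS1+RUNX1 data were normalised to the ETS1-only data using probes without RUNX1 sites. The 36-bp variable region sits on the array probe with constant linker/primer flanks that are not printed.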
CTTAGCGGAAGAGGCGTGACCCAGGCGTACCGCAGG was tested, and the ETS1 binding intensity was 497.
For GACTGCACTTCCTCTGCTTCGAGGTCGGTGGTTAGC, the ETS1 binding intensity was 535.
TAGCCGTACGGAAATGTTTGTGGTTCTCTGCATCTA showed an ETS1 binding intensity of 647.
GGCCCGGCCGGAAGAAGCCACCTCCCCCGCACGCGT gave an ETS1 binding intensity of 2410.
In the case of GCTAGACAGGAAACAGTGAGCTTCTGTGGGCAGGAG, the ETS1 binding intensity is reported as 2770.
For CAGTGGCTAAGGATCCGGTGTTGCGGTGATACATGA, the ETS1 binding intensity was 430.
TGATCAGCAAAAGGAAGTGGTTAACATGGCCCAGAA showed an ETS1 binding intensity of 1540.
Sequence GCTGCTTCCGGCCGCTGGTCGCAGGGCTGCGGGACT has an ETS1 binding intensity of 865.
In the case of GGGCAGGCCGGATGTGGGAGACCACAAAGCCCAAGG, the ETS1 binding intensity is reported as 5360.
Sequence GGCCTGTCACACACAGGAAGCGGTCACAGAAAAGCT has an ETS1 binding intensity of 4530.
CACTGCGGAAGCAGTGTAGAGAGGTGGTTATCAGTG was tested, and the ETS1 binding intensity was 707.
For ATGTACATAGATACAGGATGTGGGTTTGTTACAAAG, the ETS1 binding intensity was 7940.
CCTCTTGCTGCCTCTTCCTGTGGTCTTTTCTCTGTC gave an ETS1 binding intensity of 737.
Sequence TACTTCTTCCTGGCAGAGACCGGGAGTGCGGTCCGC has an ETS1 binding intensity of 471.
TACACTCCCACATCCGCTGCGGCGCAACTCACAACA showed an ETS1 binding intensity of 969.
GCTACGGGTTCCCCGGATGGAGCCGCAGTCCGGCCG gave an ETS1 binding intensity of 858.
TCGCTTCCTGCTCCACTTCTCGGCGCCCACATCTCC showed an ETS1 binding intensity of 514.
In the case of TCTGTGACTACGCGGATGTTGTGGGCGGCTACATGC, the ETS1 binding intensity is reported as 1000.
For CTTCCATCCAGGAAGCTTGTGGTGCAACAGCAGTGT, the ETS1 binding intensity was 840.
GGATGACATCCGGCACCAACTTAACCACTAATCTCA gave an ETS1 binding intensity of 615.
CAGCTAGAGGAAGCGCTTCGCCCGCGAACCACAGGG was tested, and the ETS1 binding intensity was 375.
Sequence CGGTTCCGGCGCCTGAAGTTTTAGCTGCGGTGGCGG has an ETS1 binding intensity of 347.
Work on CAGCTAGCCGGAAGAAGCTGCGGCGACAGCGTCCTG yielded an ETS1 binding intensity of 1690.
In the case of TCACTCCTCTTCCTTCCTGCCACCCACAGGGTCAGC, the ETS1 binding intensity is reported as 532.
Sequence CAGGTGTTCAGGAAACAAAACCACAGACTTTTTCAC has an ETS1 binding intensity of 562.
With TTCTCCACTTCCTTCTTTACCTCACCTACCACATAA the ETS1 binding intensity was 568.
Sequence TGCACGGTAAGCAGGAAGCTGCGGCCGAGCTGAGTC has an ETS1 binding intensity of 2020.
With GGCGGAAGCTGCCGCTGCCTTGCGCCCCCACACACG the ETS1 binding intensity was 640.
Sequence GCACACCGGAACTCACACCTGAAACCACAGAACCAA has an ETS1 binding intensity of 868.
Work on AATCATCAGGGAAATGCAAATCAAAACCACAATCAG yielded an ETS1 binding intensity of 547.
AGTAGGATGGGAGGAAGTGGTTTGTAAGAGGAGGAC was tested, and the ETS1 binding intensity was 1780.
In the case of CCCCTTAGCACAGGATGTGGTCTTTGCATCTTCATT, the ETS1 binding intensity is reported as 4640.
AAAACAAGGACTTCCGCCTCCCTGCGGTCCCTCCCC was tested, and the ETS1 binding intensity was 2140.
GGTAAAGCAACAGGATGTGGGTGTCTGACTTACAAT showed an ETS1 binding intensity of 4330.
With GGCCGGAAGCGCTCTCGTTGGCCCTGCGGCGCTGGA the ETS1 binding intensity was 2120.
TACCCAGAAAGGAAGTGGAACCTGCGGTGAGGCCCC was tested, and the ETS1 binding intensity was 1130.
CCCTGGACGGGAAGCGGCGGCCAGATCCGCAAGCCC was tested, and the ETS1 binding intensity was 584.
CTCGCCCCATTTCCCGTAAATATCAGCCACAGACCA was tested, and the ETS1 binding intensity was 546.
CTCCTTCCTGATCGGGCAGGAACTAACCACAGGAGG gave an ETS1 binding intensity of 1060.
Work on CAAGGTTCCTCCGCTTCCTGCCCGCAGGCCGAACCT yielded an ETS1 binding intensity of 956.
